Assay outcomes as filed in PubChem.
Shiga inhibitor: blocks Shiga toxin action in Vero cells; inhibition, % at 38.7 µM; Vero cells, Shiga toxin protein synthesis inhibition reporter; 290,000 compounds, 9.2% hits; in the data active = inhibition mostly above about 28%, no sharp cut-off; inactive = mostly below about 43%
CHX counter: counter-screen hit for Shiga toxin inhibitors, cycloheximide; 300,000 compounds, 12% hits; cell reporter, cycloheximide protein synthesis inhibition counterscreen; max response, %; in the data active = max response mostly above about 13%, no sharp cut-off; inactive = mostly below about 14%; note: read at 38.3 µM for the half of the compounds with a filed dose
NS1 function inh: influenza NS1 inhibition; 270,000 compounds, 0.4% hits; Potency, µM (highest dose often 46.1 µM); AID 2326; calls by dose curve; note: actives are rising curves; nearly all actives have a fitted effect of over 50% in size
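In this qHTS, NS1 from influenza A is expressed in budding yeast, where it slows growth. Cells are switched from glucose to 2% galactose medium (pH 6.0, -URA), treated with compound, and growth recovery is read at OD600.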
Pf growth 48h: P. falciparum growth inhibition at 48 hours (one generation); P. falciparum luciferase growth in erythrocytes, 48 h; 310,000 compounds, 5.9% hits; Potency, µM (series often up to 28.7 µM), hits mostly inhibitors; AID 504832
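Luciferase-expressing parasites in RBCs, 2% Hct / 0.1% parasitemia final; RPMI 1640 + 0.5% Albumax; 37 C, 5% CO2, one generation; luminescence read-out, lower signal = inhibition.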
Pf growth 96h: inhibits malaria parasite growth, 96 h | 320,000 compounds, 6.9% hits | Potency, µM (series often up to 28.7 µM), most hits filed as inhibitors | P. falciparum luciferase reporter growth, 96 h
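Infected RBCs, 2% Hct / 0.05% parasitemia final; luciferase-reporter P. falciparum; cpd 96 h, 37 C, 5% CO2; luciferase detection reagent; luminescence.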
SARS PLP yeast: inhibitors of SARS-CoV papain-like protease in yeast | S. cerevisiae expressing SARS-CoV PLpro, growth rescue | Potency, µM (titrated, usually from 32.9 µM), usual class: activators | 330,000 compounds, 0.19% hits | AID 485353; calls by dose curve; note: nearly all actives have a fitted effect of over 55% in size
Large screens that a line does not name were inactive. Only some compounds are listed: those with a hit (about 21% of all), similar ones and a draw of the others. Unless noted, calls come from the whole dose curve; as a rule, active = well fitted inhibition curve with a large enough effect; inconclusive = small, poorly fitted or top-dose-only effect, or another doubt; inactive = no such curve, though single readings can be large or run the other way.

N=C1C(c2ccccc2)=C(O)CN1c1cccc(O)c1	none (no result: NS1 function inh)
COc1ccc(CCNc2oc(Cc3cccc4ccccc34)nc2C#N)cc1OC	Pf growth 48h 6.6µM, Pf growth 96h inconclusive
CC(C)C(=O)Nc1ccc(N2CCCC2)cc1	Pf growth 96h 4.15µM (no result: Pf growth 48h)
C=CCn1c(C)nc2c(sc3nc4c(cc32)COC(C)(C)C4)c1=O	Shiga inhibitor 50, CHX counter 43
COc1cc(C(=O)NCC(c2ccco2)N2CCc3ccccc32)cc(OC)c1OC (stereo not given)	none (no result: Shiga inhibitor, CHX counter, NS1 function inh)
CC(C)(C)c1ccc(C(=O)N/C(=C\c2cccs2)C(=O)NCc2ccco2)cc1	CHX counter 33, Pf growth 48h inconclusive, Pf growth 96h 8.3µM
Cc1sc2ncnc(Nc3ccc(O)cc3)c2c1C	Pf growth 96h inconclusive
CCC(=N\NC(=O)COc1ccccc1OC)/C(CC)=N/NC(=O)COc1ccccc1OC	Pf growth 48h 9.3µM, Pf growth 96h inconclusive (no result: Shiga inhibitor, CHX counter, NS1 function inh)
CC1=NN(c2ccccc2)C(=O)/C1=C/c1cn(C)c2ccccc12	Pf growth 48h inconclusive, Pf growth 96h 7.4µM
COc1nnc(-c2ccc(C)cc2)c2ccccc12	Pf growth 48h inconclusive, Pf growth 96h inconclusive
C/C(=N\Nc1nnc(C)c(=O)[nH]1)C(=O)O	Pf growth 48h inconclusive, Pf growth 96h inconclusive
O[C@@H]1[C@@H](OCc2ccccc2)OC[C@H](O)[C@@H]1O	none (no result: Shiga inhibitor, CHX counter, Pf growth 48h, Pf growth 96h, SARS PLP yeast)
CC(=O)n1cc([C@@H]2C=C(C(=O)NCc3ccccc3)O[C@H](OCc3ccc(CO)cc3)C2)c2ccccc21	Pf growth 48h 12µM, Pf growth 96h 5.2µM
CCOC(=O)C1CCN(C(=O)c2cc3c(s2)-c2ccccc2OC3)CC1	Shiga inhibitor 40, CHX counter 21
CCC(C)(C)NC(=O)/C=C/c1ccccc1[N+](=O)[O-]	none (no result: NS1 function inh)
Cc1nc(-c2ccc(NC(=O)c3ccccc3)cc2)cs1	none
Cc1c(NS(=O)(=O)c2cccc(C(=O)Nc3cccc(F)c3)c2)c(=O)n(-c2ccccc2)n1C	none (no result: Shiga inhibitor, CHX counter, NS1 function inh)
O=C(NCc1csc(-c2ccccc2)n1)c1ccco1	Shiga inhibitor 60.1, CHX counter 26.9 (no result: Pf growth 48h)
Cc1ccc(NC(=O)C2CCN(c3ncnc4sc(C)c(C)c34)CC2)cc1S(=O)(=O)N(C)C	Pf growth 48h 4.1µM, Pf growth 96h 4.7µM (no result: Shiga inhibitor, CHX counter, NS1 function inh)
Cc1noc(C)c1C(=O)OCC(=O)Nc1ccccc1SCC#N	none (no result: Shiga inhibitor, CHX counter, NS1 function inh)
CC(=O)N1c2ccc(S(=O)(=O)NC(CC(=O)O)c3ccc(Br)cc3)cc2CC1C (stereo not given)	none
Cn1ncc(Cl)c1C(=O)NNC(=O)Nc1cccc2ccccc12	Pf growth 96h inconclusive
COC1C=CO[C@@]2(C)Oc3c(C)c(O)c4c(O)c(c(C=NN5CCN(C)CC5)c(O)c4c3C2=O)NC(=O)/C(C)=C\C=CC(C)C(O)[C@@H](C)C(O)C(C)[C@H](OC(C)=O)C1C (stereo not given in full)	Pf growth 48h 0.95µM, Pf growth 96h 0.6µM (no result: Shiga inhibitor, CHX counter, NS1 function inh, SARS PLP yeast)
Cc1cc(NC(=O)CSc2nc3c(cnn3-c3cccc(Cl)c3)c(=O)[nH]2)no1	none (no result: Shiga inhibitor, CHX counter, NS1 function inh, Pf growth 48h, Pf growth 96h)
Cc1cccc(C2=N[C@@H](CC(C)C)CO2)c1	Shiga inhibitor active, CHX counter 33 (no result: NS1 function inh, Pf growth 48h, Pf growth 96h, SARS PLP yeast)
O=C(CSCc1ccc(F)cc1)NCc1cccs1	none (no result: NS1 function inh)
Oc1ccccc1-c1ccn[nH]1	none (no result: Shiga inhibitor, CHX counter, NS1 function inh, Pf growth 48h, Pf growth 96h)
C=CCn1c(N2CCN(c3ccc(OC)cc3)CC2)nc2c1c(=O)[nH]c(=O)n2C	none
O=C(CCN1CCN(c2ccccc2)CC1)N/N=C/c1ccccc1O	Pf growth 48h inconclusive, SARS PLP yeast inconclusive (no result: NS1 function inh)
COc1cccc(/C=N/N2CCN(C3c4ccccc4-c4ccccc43)CC2)c1O	Pf growth 48h 13.1µM, Pf growth 96h inconclusive
Cc1nc(SCC(=O)OCc2ccccc2)c2c(=O)n(C)c(=O)n(C)c2n1	Pf growth 48h 7.4µM, Pf growth 96h inconclusive, SARS PLP yeast inconclusive
COc1cccc(C(=O)Nc2cc(NC(=O)c3cccs3)ccc2C)c1OC	none
Cc1ccc(NC(=S)Nc2ccc(Br)cc2)cc1	Pf growth 96h inconclusive
COc1ccccc1N(/N=C1\Sc2ccccc2C1=O)C(C)=O	Shiga inhibitor 60, CHX counter 24
CCOC(=O)C1=C(C)NC(C)=C(C(=O)OC)C1c1ccco1 (stereo not given)	Pf growth 48h inconclusive, Pf growth 96h 13µM
CN(C)Cc1ccccc1Sc1ccc(Br)cc1	Pf growth 96h inconclusive
COc1ccc(Cl)cc1NC(=O)CN(C)CC(=O)Nc1cc(OC)c(OC)c(OC)c1	Pf growth 48h 14.7µM, Pf growth 96h inconclusive
Fc1ccccc1COc1ccc(C(=S)N2CCCC2)cc1	Shiga inhibitor 116, CHX counter 34, Pf growth 96h inconclusive
N#C/C(=C\c1ccccc1OCC(=O)O)c1nc2ccccc2[nH]1	CHX counter 8.3 (no result: Pf growth 48h)
CCN1CCN(Cc2ccc(NC(=O)c3cc(NC(=O)C4=NN(c5ccccc5)C(=O)C4)cc(OC)c3)cc2C(F)(F)F)CC1	Pf growth 48h 0.93µM, Pf growth 96h 0.33µM
COc1cccc(/C=C/c2n[nH]c(=O)c(C#N)c2C)c1	Pf growth 48h inconclusive, Pf growth 96h inconclusive
COc1ccc(-c2nnc(SCC(=O)NC(=O)NCc3ccccc3)o2)cc1	none (no result: Pf growth 48h)
COc1ccc(CN2CCCC(CO)(Cc3ccc(F)cc3F)C2)cc1 (stereo not given)	Pf growth 96h 10µM
O=C(O)NCc1ccccc1 (tested in a mixture with another compound)	none (no result: Shiga inhibitor, CHX counter, Pf growth 48h, Pf growth 96h, SARS PLP yeast)
N#C/C(=C\c1ccc([N+](=O)[O-])cc1)c1nc(C2CC2)cs1	CHX counter 20.6
O=C(Nc1nnc(-c2cccs2)o1)c1cccc(Oc2ccccc2)c1	Pf growth 96h inconclusive (no result: Pf growth 48h)
COc1ccc(N2CCN(c3ccc(C(=O)O)cc3[N+](=O)[O-])CC2)cc1	CHX counter 11.6
CCc1cccc(NC(=O)C2CCCN(S(=O)(=O)c3cccnc3)C2)c1 (stereo not given)	Pf growth 48h inconclusive, Pf growth 96h inconclusive
COc1ccc(C(=O)NCCc2nnc3ccc(SCC(=O)Nc4ccccc4)nn23)cc1	Shiga inhibitor 73, CHX counter 44
CCNC(=S)N/N=C/c1cc(C)ccc1C	SARS PLP yeast inconclusive
O=C(CN1CCC(n2nnc3cc(F)ccc32)CC1)NC1CC1	none
CCCCNC(=O)c1ccc(N2CCOCC2)c(NS(=O)(=O)c2ccc(OC)cc2)c1	Pf growth 48h 7.4µM
O=C(C[n+]1cccc(CNC(=O)c2ccc(OC(F)F)cc2)c1)Nc1cc(C(F)(F)F)ccc1Cl	Pf growth 48h 1.65µM, Pf growth 96h 0.928µM
Cn1nnnc1SCc1nnc(-c2ccccc2Br)o1	Shiga inhibitor 86.1, CHX counter 32.6
CCOC(=O)c1ccc2[nH]c(C)cc(=O)c2c1	Pf growth 48h inconclusive
CCOCCCNc1nc(C)nc2c1nnn2Cc1c(F)cccc1Cl	Pf growth 48h inconclusive (no result: NS1 function inh)
Cc1c(C)n(C)c2ccc(C(=O)NCCc3ccco3)cc12	Shiga inhibitor 69.1, CHX counter 38.6, Pf growth 48h inconclusive
CC(C)(C)n1ncc2c(=O)n(CC(=O)Nc3ccc(Cl)cc3)cnc21	none
CCC(COC(=O)Nc1cccc(C)c1)NC(=O)OCC(C)C (stereo not given)	Shiga inhibitor 86.7, CHX counter 35.6, Pf growth 48h inconclusive
